High-throughput results as filed in PubChem.
A selection: hits, their analogues and other compounds. The true share with any hit is near 6.1%.
M1 ag = M1 muscarinic receptor agonists, primary screen, CHO-M1 cells, Fluo-4 calcium, agonist mode | 64,000 tested, 3% active | AID 626, 2007 | Fluo-4 calcium fluorescence; active compounds read high | B-score at 10 µM;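 active = fluorescence rise, raw or as B-score row- and column-corrected plate score, outside the 99.7% band of its plate's samples, either direction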
MMP-13 inhibitor = human MMP13 inhibitors, primary screen, biochemical, FRET peptide cleavage. Collagenase 3 (Homo sapiens), P45452. AID 570, 2006. inhibition, % at 4 µM. 65,000 tested, 0.07% active. MMP-13 fTHP FRET cleavage, Mca fluorescence;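 active = inhibition above the mean of compound-free control plate wells plus 3 SD, cut at about 14% in these data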;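 note: 0% = DMSO wells and 100% = wells with reference MMP-13 inhibitor after basal subtraction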
Hsp90 block = tumor Hsp90 inhibitors, primary screen, cell lysate, fluorescence polarization, NCI-N417 lysate; inhibition, % at 30 µM; Heat shock protein HSP 90-alpha (Homo sapiens), P07900; 64,000 tested, 0.35% active; Cy3B-geldanamycin FP displacement; AID 429, 2006;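 active = inhibition above 50%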;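 note: 0% = tracer plus lysate wells and 100% = tracer alone without lysate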
Cdc25B block = inhibitors of Cdc25B phosphatase catalytic domain, primary screen, biochemical, OMFP fluorescence; 65,000 tested, 0.1% active; inhibition, %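 (compounds tested at 10 µM final in the well)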; recombinant Cdc25B, OMFP fluorescence Ex485/Em525; M-phase inducer phosphatase 2 (Homo sapiens), P30305; in the data active = inhibition above about 50%
M1 antagonist = antagonists of rat M1 muscarinic receptor. CHO-M1 cells, Fluo-4 calcium, ACh EC80 antagonist mode; active compounds read low. B-score at 10 µM. 64,000 tested, 3.4% active;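 active = calcium fluorescence response, raw or row-and-column corrected B-score, differing from the plate sample mean either way at a set confidence level, mostly lower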
MKP-1 inh = MKP-1 phosphatase inhibitors, primary screen, biochemical, in vitro. Dual specificity protein phosphatase 1 (Homo sapiens), P28562. recombinant MKP-1, OMFP hydrolysis fluorescence. inhibition, %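 (compounds tested at a single concentration somewhere between 10 and 100 µM)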. 65,000 tested, 0.15% active. AID 374, 2006;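 active = inhibition above about 50%, limit read from the data; inconclusive = inhibition over screen mean plus 3 SD, below that limit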;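 note: 0% = DMSO max control wells and 100% = wells with enzyme stopped by NaOH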
M1 ag confirm = rat M1 muscarinic receptor agonists, confirmation, CHO-M1 cells, Fluo-4 calcium, duplicate retest; 1,700 tested, 19% active; fluorescence change (max-min) at 10 µM; shares compounds with M1 ag; Fluo-4 calcium fluorescence, agonist mode; actives lie on both sides;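 active = fluorescence change differs from the solvent-only DMSO control mean at a set confidence level in both duplicate runs; inconclusive = differs from solvent-only control mean in just one of two runs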;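 note: an EC20 dose of acetylcholine follows compound addition during the same imaging run; raw fluorescence intensity difference in instrument units with no normalization to controls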
M4 agonist ctr = agonist activity at rat M4 receptor, confirmation, counter-screen for M1 allosteric modulator project, cell-based, agonist mode; fluorescence change (max-min) at 10 µM; shares compounds with M1 ag; CHO M4/Gqi5 cells, Fluo-4 calcium fluorescence; actives lie on both sides; 1,700 tested, 9% active;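 active = fluorescence change differing from the plate's solvent-only control wells at 99.7% confidence in both duplicates, whether higher or lower; inconclusive = differs from solvent controls in only one of two duplicates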
Target sequence (P08485 whole entry, looked up): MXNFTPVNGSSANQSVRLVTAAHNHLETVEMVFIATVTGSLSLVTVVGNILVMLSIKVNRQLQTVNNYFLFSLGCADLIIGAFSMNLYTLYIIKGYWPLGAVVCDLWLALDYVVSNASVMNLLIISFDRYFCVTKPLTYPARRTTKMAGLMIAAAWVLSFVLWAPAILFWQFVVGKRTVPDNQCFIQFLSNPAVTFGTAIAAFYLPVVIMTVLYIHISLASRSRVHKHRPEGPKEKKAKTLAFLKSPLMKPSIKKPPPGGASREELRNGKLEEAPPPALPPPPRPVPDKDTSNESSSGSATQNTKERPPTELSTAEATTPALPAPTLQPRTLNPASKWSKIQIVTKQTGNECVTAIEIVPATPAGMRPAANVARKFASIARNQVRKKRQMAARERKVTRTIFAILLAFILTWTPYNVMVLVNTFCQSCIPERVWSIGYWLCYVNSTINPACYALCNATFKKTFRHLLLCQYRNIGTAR
An asterisk follows results filed as active; ? = inconclusive; nt = no result given.

SMILES	M1 ag	MMP-13 inhibitor	Hsp90 block	Cdc25B block	M1 antagonist	MKP-1 inh	M1 ag confirm	M4 agonist ctr
Cc1ccc2nc(NC3=NCN(C4CCCCC4)CN3)nc(C)c2c1	-0.096	1	0	-8	-0.36	-3	nt	nt
O=C(CCCN1C(=O)c2ccccc2C1=O)Nc1ccccc1C(=O)N1CCOCC1	2.3*	3	-4	-15	0.68	5	-19	-31
Cc1ccc(S(=O)(=O)N2CCN(C(=O)CN3CCOCC3)C2c2ccccc2)cc1 (configuration not stated)	6.2*	0	-3	-9	0.68	14	-12	-29
CN(C)CCCN(C(=O)c1cccs1)c1nc(-c2ccccc2)cs1	14*	-6	1	-12	-8.7*	-35	27	-24
CCCn1c(C2CC(=O)N(c3cc(OC)ccc3OC)C2)nc2ccccc21 (configuration not stated)	3.7*	-10	-2	-17	-0.24	12	-14	-56
O=C(CCCn1nnc(-c2cccnc2)n1)c1ccc(F)cc1	0.81	-4	0	0	-0.023	9	nt	nt
CCC(CO)Nc1nc(NCc2ccccc2)c2ncn(C(C)C)c2n1 (configuration not stated)	nt	nt	-4	nt	nt	nt	nt	nt
CCOC(=O)N1CCN(C(=O)C(NS(=O)(=O)c2cccc3nsnc23)c2ccccc2)CC1 (configuration not stated)	0.013	0	-5	-5	0.12	13	nt	nt
Cc1ccc(C)c(N2CCN(C(=O)c3ccc(CS(=O)(=O)c4ccccc4C)o3)CC2)c1	2.8*	-3	-1	-18	-1.2	31	-19	-28
Cn1c(COc2ccc(Cl)cc2)nnc1SCc1ncc(-c2ccccc2)o1	0.028	4	-2	-28	-0.03	43	nt	nt
COC(=O)c1ccc2c(c1)N(Cc1ccccc1F)C(=O)c1ccccc1S2=O (configuration not stated)	4.9*	2	-1	-13	-0.27	-5	?	-24
CCCCN(CCCC)C(=O)CSc1nnc(-c2cc(OC)c(OC)c(OC)c2)o1	4.4*	2	0	-5	-1.1	11	?	?
COc1cc(-c2nnc(SCC#CCO)o2)cc(OC)c1OC	5.8*	-6	-3	0	0.73	-8	-6	-13
O=C(CN1CCOCC1)N1CCN(S(=O)(=O)c2ccccc2)C1c1ccccc1 (configuration not stated)	0.41	-12	-5	9	0.39	6	nt	nt
C=C(C)C1CCC(C)=C1CC(C)(C)/C=N\n1cnnc1 (configuration not stated)	0.92	4	2	-3	0.29	18	nt	nt
CCc1ccc(C2CC(c3ccccc3)n3ncnc3N2)cc1 (configuration not stated)	-1.4	nt	-4	-11	0.092	-1	nt	nt
Cc1nc2nc[nH]n2c(=O)c1NC(=O)c1c(-c2ccccc2Cl)noc1C	0.97	2	-2	-7	-0.031	-15	nt	nt
O=C(C1CCN(S(=O)(=O)c2cccc3cccnc23)CC1)N1CCc2ccccc21	-0.52	2	-4	-2	0.16	4	nt	nt
Cc1[nH]nc2nc3c(c(OC(=O)c4ccccc4)c12)c(=O)n(C)c(=O)n3C	-0.61	-1	-1	0	-0.55	6	nt	nt
CCc1ccc(Cn2nnc(C(=O)Nc3cccc(C)c3)c2N)cc1	-0.15	6	1	2	0.15	9	nt	nt
Cc1cccc(NC(=O)CSCc2c(C)noc2C)c1C	0.9	-9	-2	-14	0.41	9	nt	nt
Cc1cc(C)n(-c2nnc(C)c(=O)[nH]2)n1	0.052	2	0	-1	0.64	1	nt	nt
O=C(COC(=O)c1c2c(nc3ccccc13)CCCC2)Nc1ccc2c(c1)OCO2	13*	-2	-3	-3	-2*	29	?	-16
COc1ccc(OC)c(/C=c2\sc3nc(-c4cccs4)nn3c2=O)c1	13*	1	2	6	0.0065	37	478*	556*
C1CNCCNCCNCCN1	0.86	6	3	-9	0.5	-13	nt	nt
SMILES	M1 ag	MMP-13 inhibitor	Hsp90 block	Cdc25B block	M1 antagonist	MKP-1 inh	M1 ag confirm	M4 agonist ctr
COC(=O)CSc1nc(N)c(C#N)c(C(C)C)c1C#N	0.044	-2	0	12	0.11	-10	nt	nt
C=CCOC(=O)C1=C(C)OC(N)=C(C#N)C1c1ccoc1 (configuration not stated)	21*	0	-3	5	0.74	-30	12	0.98
O=C(Nc1ccc(N2CCN(C(=O)c3ccco3)CC2)c(Cl)c1)c1c(F)c(F)c(F)c(F)c1F	2.4	3	-2	-8	-0.34	9	nt	nt
COCCNC(=O)CN(C(=O)Cn1nnc2ccccc21)c1ccccc1	-1.3	3	-1	-6	0.068	8	nt	nt
CCOC(=O)CC(=O)CSc1nc2c(c(C)c1C#N)CCC2	-2.9*	-30	-4	7	-1.2	5	-8	-27
COc1ccc(C2=CC(c3ccc(OC)c(OC)c3)n3nnnc3N2)c(OC)c1 (configuration not stated)	0.95	-14	-4	0	0.73	-2	nt	nt
CC(=O)c1c(C)[nH]c(C(=O)OCCCCN2C(=O)c3ccccc3C2=O)c1C	6.4*	-1	-3	-6	-2.4*	-1	0.55	-88*
Cc1c(C(=O)NCc2cccnc2)oc2ccc(S(=O)(=O)N3CCCC(C)C3)cc12 (configuration not stated)	-0.41	4	nt	-14	-0.96	21	nt	nt
Cc1cc(C)c2cc(C#N)c(SCC(=O)NCC3CCCO3)nc2c1 (configuration not stated)	2.6*	-3	-2	-4	-0.44	23	?	?
COc1ccc(C(=O)NCCn2cc(SCC(=O)Nc3cc(C)on3)c3ccccc32)cc1OC	3.5*	0	-5	-10	-0.16	-3	-27*	-53
COC(=O)CSc1cc(SCC(=O)OC)c(C#N)c(SCC(=O)OC)c1	9.5*	-3	-2	8	-1.1	3	-21	-64*
CCOC(=O)C(C)Sc1nnc(CNC(=O)c2ccc(OC)cc2)n1C1CCCCC1 (configuration not stated)	3.3*	-4	-5	-5	-0.97	34	?	?
Cc1cccc(N2CCN(C(=O)c3cc4c(C)nc5ccccc5c4o3)CC2)c1C	0.31	2	-3	5	-0.61	42	nt	nt
